Only some compounds are listed: those with a hit (about 19% of all), similar ones and a draw of the others.
DT40 TDP1 no CPT: qHTS for Inhibitors of human tyrosyl-DNA phosphodiesterase 1 (TDP1): qHTS in cells in absence of CPT; 15% of 420,000 active; Potency, µM (series often up to 46.2 µM), for inactives: at the top dose activity change, negative = growth inhibition, usual class: inhibitors; DT40 Tdp1-/- hTDP1 cells, no CPT, ATP luminescence, 48 h; AID 686978, 2013; also: nearly all actives have a fitted effect of over 55% in size
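Chicken DT40 Tdp1-/- cells stably complemented with human TDP1 were seeded at 400 cells/well with DMSO in place of 20 nM camptothecin. After compound pinning, cells grew at least 48 hr at 37 °C; viability read by CellTiter-Glo luminescence.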
HT1080 IDH1KD tx: qHTS for induction of synthetic lethality in tumor cells producing 2HG: qHTS for the HT-1080-IDH1KD cell line | 2% of 360,000 active | HT-1080 IDH1 knockdown viability, ATP luminescence, 48 h | AID 686971, 2013 | Potency, µM (top dose mostly 46.1 µM), inactives show top-dose activity, negative = toxicity, actives largely listed as cytotoxic;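 also: 0% = DMSO wells and -100% = cell-free medium wells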
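In this qHTS, HT-1080 cells depleted of IDH1 are exposed for 48 h at 37 °C to compound titrations. Toxicity is scored from CellTiter-Glo luminescence, with DMSO as full viability and medium alone as none.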
KB-3-1 tox: qHTS assay for MDR1-selective chemotherapeutics: Primary screen using the parental adenocarcinoma cell KB-3-1 | 1.4% of 400,000 active | KB-3-1 viability, CellTiter-Glo ATP luminescence, 72 h | Potency, µM (top dose mostly 46.1 µM), usual class: cytotoxic | AID 1347075, 2019; also: nearly all actives have a fitted effect of over 60% in size
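72 h, 37 °C compound treatment of KB-3-1 parental cells; CellTiter-Glo added, 10 min, luminescence read. Data corrected against DMSO-only plates and normalized before curve fitting.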
HT1080NT lethal: qHTS for induction of synthetic lethality in tumor cells producing 2HG: qHTS for the HT-1080-NT fibrosarcoma cell line | Potency, µM (highest dose often 46.1 µM), for the others: at the highest dose activity, negative = less viability, hits mostly cytotoxic | 1.6% of 360,000 active | AID 686970, 2013 | HT-1080-NT fibrosarcoma viability, CellTiter-Glo ATP luminescence, 48 h;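 also: NT is the 2HG producing partner of a matched IDH1 knockdown line; 0% = DMSO-treated cells and -100% = media-only wells without cells; nearly all actives have a fitted effect of over 55% in size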
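Viability by CellTiter-Glo luminescence after 48 h compound exposure at 37C of HT-1080-NT cells (750/well, RPMI, 5% FBS). % activity scaled between DMSO wells and medium-only wells, then curve-fitted and categorized by curve class.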
DT40 TDP1 CPT: qHTS for Inhibitors of human tyrosyl-DNA phosphodiesterase 1 (TDP1): qHTS in cells in presence of CPT; 12% of 420,000 active; Potency, µM (series often up to 46.2 µM), for the others: at the highest dose activity change, negative = growth inhibition, actives largely listed as inhibitors; AID 686979, 2013; chicken DT40 Tdp1-/-;hTDP1 cells + 20 nM CPT, ATP luminescence, 48 h; also: nearly all actives have a fitted effect of over 55% in size
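Chicken DT40 Tdp1-/- cells stably complemented with human TDP1 were seeded at 400 cells/well in medium containing 20 nM camptothecin, exposed to pin-transferred compounds, and grown at 37 °C for at least 48 hr. Viability was read as ATP luminescence.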
KB-V1 cytotox: qHTS assay for MDR1-selective chemotherapeutics: Primary screen using the drug-selected MDR subline cells KB-V1; KB-V1 MDR cells viability, CellTiter-Glo, 72 h; Potency, µM (highest dose often 46.1 µM), usual class: cytotoxic; 3.4% of 400,000 active; also: nearly all actives have a fitted effect of over 60% in size
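In this primary screen, KB-V1 cells overexpressing P-gp are incubated with library compounds (lowest to highest concentration) for 72 h at 37 degrees C before a luminescent ATP viability read.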
* marks the source's active call; other numbers are inactive results; i = inactive; ? = inconclusive; . = no result given; [ ] = remark or other dose. Calls follow the shape of the dose curve; as a rule, active = well fitted curve in the direction sought with a large enough effect; inconclusive = small, poorly fitted or top-dose-only effect, or another doubt; inactive = no such curve, though single readings can be large; an effect the other way counts as inactive or inconclusive. Unless noted, % is scaled to controls: 0 for no effect and ±100 for the full control effect; potency is read from the fitted curve at half-maximal effect.

SMILES	DT40 TDP1 no CPT	HT1080 IDH1KD tx	KB-3-1 tox	HT1080NT lethal	DT40 TDP1 CPT	KB-V1 cytotox
CCc1c(C)c2ccc(O)c(CN3CCN(c4ccccc4)CC3)c2oc1=O	21µM*	.	.	.	15µM*	.
Cc1oc(-c2ccccc2F)nc1CN1CCC(C(=O)NCCC2=CCCCC2)CC1	23µM*	-2%	?	-23%	?	8.2µM*
Cc1nn(C)c(C)c1S(=O)(=O)N(CC(=O)NCCCN1CCC(C)CC1)c1ccc(C(C)C)cc1	7%	-7%	i	-8%	-17%	i
OCc1cnc(SCc2cccc(F)c2)n1Cc1ccc(F)cc1	?	.	i	.	21µM*	i
CN1CCN(CCCNC(=O)c2ccc3c(Cl)c4c(nc3c2)CCCC4)CC1	21µM*	-25%	i	?	?	i
O=C(NNS(=O)(=O)c1ccc([N+](=O)[O-])cc1)c1ccccc1	3%	8%	i	11%	-4%	i
CCn1c(SCC(=O)c2c[nH]c3ccccc23)nc2cc(S(=O)(=O)N3CCOCC3)ccc21	21µM*	-1%	i	-3%	15µM*	i
COc1cccc2cc(-c3nc(Nc4cccc(C)c4)sc3C)c(=O)oc12	?	.	i	.	?	i
CCN(CC)c1ncnc2c1ncn2[C@H]1CN(Cc2cc(OC)c(OC)c(OC)c2)C[C@@H](CO)O1	-29%	10%	i	16%	-16%	i
CCn1c(NCc2ccco2)nc2c1c(=O)n(C)c(=O)n2C	12µM*	4%	i	-1%	?	?
O=c1[nH]c(SCc2ccccc2)nc2ccsc12	-27%	-28%	i	-22%	-4%	i
Cc1ccc(/C=C/c2onc(C)c2S(=O)(=O)N2CCC(C(=O)N3CC(C)Oc4ccccc43)CC2)cc1 (configuration not stated)	12µM*	.	.	.	18µM*	.
Cc1cccc(C(=O)NNC(=O)c2ccc(-c3ccccc3)cc2)c1	?	-11%	i	-7%	?	i
COc1cc(/C=C/c2nc3cc(Cl)ccc3c(=O)n2-c2ccc(C)cc2C)cc(OC)c1OC	?	.	i	.	16µM*	i
OC(CNC1CCCC1)COc1ccc(Cl)cc1 (configuration not stated)	?	-15%	i	-18%	?	i
CCC1CCCCN1C(=O)Cn1c(=O)n(CC2CCC(C(=O)NC)CC2)c(=O)c2sccc21 (configuration not stated)	-9%	.	i	.	-26%	i
CN(C)CCCNc1nc2cc(-c3ccccc3)sc2c(=O)n1C	21µM*	?	i	9.2µM*	21µM*	i
CC(C)(C)OC(=O)N1CCc2onc(-c3ccc(N)cc3)c2C1=O	-29%	0%	i	7%	-8%	i
C/C(=C\CO)CCC(C)CCCC(C)CCCC(C)C (configuration not stated)	-10%	.	.	.	-3%	.
Cc1cc(C(=O)CSc2nnc(-c3cccc(F)c3)n2N)c(C)n1Cc1ccc2c(c1)OCO2	23µM*	-16%	?	-4%	15µM*	2.6µM*
O=C(/C=C/c1cccs1)c1cc(F)ccc1OC(=O)N1CCOCC1	?	-12%	i	-19%	23µM*	?
Cc1nc(C)n(CC(=O)NCC2Cc3cc(-c4ccsc4)cc(Cl)c3O2)n1 (configuration not stated)	?	.	.	.	0%	.
CCCS/C(N)=N/N=C/c1ccccc1O	18µM*	-8%	?	-4%	?	?
COc1ccc(NC(=O)c2cc(-c3cc(Cl)ccc3OC)n[nH]2)c(OC)c1	?	?	i	?	23µM*	i
Oc1c(Cl)cc(CN2CCOCC2)c2cccnc12	1µM*	5.8µM*	?	7.3µM*	0.65µM*	i
SMILES	DT40 TDP1 no CPT	HT1080 IDH1KD tx	KB-3-1 tox	HT1080NT lethal	DT40 TDP1 CPT	KB-V1 cytotox
CCCCC(=O)NC(=S)Nc1ccccc1N1CCCCC1	?	9%	i	9%	-13%	i
COC1=CC(=O)OC(c2cccc(Cl)c2)C1 (configuration not stated)	-13%	13%	i	12%	7%	i
O=C(c1cc2c(c(-c3cccc(-c4ccncc4)c3)n1)[C@@H](CCO)N(C(=O)c1ccc3c(c1)OCO3)C2)N1CCOCC1	-19%	7%	i	-13%	-24%	i
COc1ccc(C(CNC(=O)c2ccco2)N2CCOCC2)cc1 (configuration not stated)	11%	4%	i	5%	-19%	i
Cc1ccc2[nH]c(C(F)(F)F)cc(=O)c2c1	12µM*	?	i	-25%	?	?
COc1ccc(-n2cnnc2SCC(=O)Nc2cccc(S(=O)(=O)N3CCCCC3)c2)cc1	?	1%	i	3%	10%	15µM*
Cc1ccc(NC(=S)NCCC(c2ccccc2)c2ccccc2)c(C)c1	16µM*	-22%	?	-17%	23µM*	i
CCCN(C(=O)c1cc2c(=O)oc3ccccc3c2s1)c1ccccc1C	?	.	?	.	18µM*	i
CCOc1ccc(NC(=O)Cn2c(=O)n(Cc3ccc4c(c3)OCO4)c(=O)c3ccc(C(=O)NC4CCCCC4)cc32)cc1	4.6µM*	.	i	.	2.6µM*	?
COc1ccc(NC(=O)CCS(=O)(=O)c2ccc(Br)s2)cc1	?	-14%	i	-9%	?	i
Cc1ccc(C(C)C)c(OCC(=O)OCC(=O)NC2CCS(=O)(=O)C2)c1 (configuration not stated)	-2%	12%	i	-4%	0%	?
CCCCOc1ncnc2c1[nH]c1ccccc12	7.3µM*	15µM*	?	-18%	10µM*	i
O=C(NCCO)/C(=C\c1cccc([N+](=O)[O-])c1)NC(=O)c1cccs1	-1%	11%	i	5%	4%	i
O=C(NNc1ccccc1F)c1sccc1Cl	?	?	.	?	-21%	.
N#C/C(=C\c1cc2c(cc1Br)OCO2)C(=O)NCC1CCCO1 (configuration not stated)	?	-1%	i	0%	?	i
Cc1ccc(F)cc1NC(=O)COC(=O)C1CC2CCCC(C1)C2=O (configuration not stated)	-16%	0%	i	-3%	-9%	i
O=C(Cc1ccc(NC(=O)C2CCCN(C(=O)C3CCCCC3)C2)cc1)Nc1cccc(C(=O)N2CCCC2)c1 (configuration not stated)	?	3%	i	7%	29µM*	i

High-throughput results (PubChem BioAssay)
